Measured values taken from the supplement of paper PMC10811239.

tested on: LEGO organoid PTN (PTEN-/-; TP53-/-; NF1-/-); experiment: bioluminescence (viable cell) signal fold change after vs before treatment, normalised to DMSO (ratio); higher = more tumour cell growth / less inhibition; details: 10 µM; treatment time 6 days
Experimental: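 Luc2-labelled iPSC-derived glioblastoma-like organoids (LEGOs, genotypes PT = PTEN-/-;TP53-/-, PTCC = plus CDKN2A/B-/-, PTN = plus NF1-/-) were treated with 10 uM drug for 6 days (applied every other day) at 37 C. Bioluminescence imaging was done before treatment and 2 days after the last dose. BLI signals were normalised to the DMSO control on the same day and then to the pre-treatment signal (N=3).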

Compound	bioluminescence
Nc1[nH]c(=O)ncc1F [Fluorocytosine]	1.26
CO/N=C(\C(=O)N[C@@H]1C(=O)N2C(C(=O)[O-])=C(CSc3nc(=O)c([O-])nn3C)CS[C@H]12)c1csc(N)n1.CO/N=C(\C(=O)N[C@@H]1C(=O)N2C(C(=O)[O-])=C(CSc3nc(=O)c([O-])nn3C)CS[C@H]12)c1csc(N)n1.O.O.O.O.O.O.O.[Na+].[Na+].[Na+].[Na+] [Ceftriaxone sodium]	2.01
Nc1nc2ccc(OC(F)(F)F)cc2s1 [Riluzole]	1.01
COc1cc2c(cc1OC)C(=O)C(CC1CCN(Cc3ccccc3)CC1)C2.Cl (stereo unspecified) [Donepezil HCl]	0.746
Cc1ccc(C(=O)c2cc(O)c(O)c([N+](=O)[O-])c2)cc1 [Tolcapone]	1.31
CN1[C@@H]2CCC[C@H]1C[C@@H](NC(=O)c1nn(C)c3ccccc13)C2.Cl [Granisetron hydrochloride]	1.92
CS(=O)(=O)O.Cc1ccc(NC(=O)c2ccc(CN3CCN(C)CC3)cc2)cc1Nc1nccc(-c2cccnc2)n1 [Imatinib Mesylate]	2.11
CC(C)(C)c1cc(C(C)(C)C)c(NC(=O)c2c[nH]c3ccccc3c2=O)cc1O [Ivacaftor]	0.603
CN=C(NC#N)NCCSCc1nc[nH]c1C [Cimetidine]	1.65
CC(C)Oc1ccc(-c2nc(-c3cccc4c3CC[C@@H]4NCCO)no2)cc1C#N [Ozanimod]	0.741
CO[C@H]1C(=O)[C@]2(C)[C@@H](OC)C[C@H]3OC[C@@]3(OC(C)=O)[C@H]2[C@H](OC(=O)c2ccccc2)[C@]2(O)C[C@H](OC(=O)[C@H](O)[C@@H](NC(=O)OC(C)(C)C)c3ccccc3)C(C)=C1C2(C)C [Cabazitaxel]	0.429
